Compounds without any hit were thinned out: in the full panel of roughly 79,000, 15% have a hit. The source made the active and inactive calls. Cut-off read from the data, not from the text of the source: active = growth inhibition above about 70%; inactive = the rest.
Experiments:
[1] = NCI Yeast Anticancer Drug Screen. Data for the rad50 strain (AID 155);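 note: 0% = growth of vehicle-only cultures of the same strain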; details: S. cerevisiae rad50 strain growth inhibition, hits give high values
In short: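 Inhibition values express reduced yeast growth in compound-treated cultures relative to vehicle-treated controls.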

[2] = NCI Yeast Anticancer Drug Screen. Data for the mec2-1 strain (AID 157); details: S. cerevisiae mec2-1 strain, hits give high values
In short: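 Cells of the genetically defined mec2-1 yeast strain are incubated with test compound. Inhibition of growth is calculated against vehicle-treated controls.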

[3] = NCI Yeast Anticancer Drug Screen. Data for the sgs1 mgt1 strain (AID 161);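 note: 0% = growth of cultures given vehicle only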; details: S. cerevisiae sgs1 mgt1 strain, hits give high values
In short: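 Genetically altered yeast, compound exposure, growth inhibition relative to vehicle.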

[4] = NCI Yeast Anticancer Drug Screen. Data for the cln2 rad14 strain (AID 165);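 note: 0% = growth equal to vehicle treated cultures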; details: S. cerevisiae cln2 rad14 strain, hits give high values
In short: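 The screen exposed genetically defined yeast (cln2 rad14) to test compounds and scored growth inhibition relative to vehicle-treated controls.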

[5] = NCI Yeast Anticancer Drug Screen. Data for the bub3 strain (AID 167); details: S. cerevisiae bub3 mutant strain, hits give high values
In short: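 Steps: expose the mutant yeast strain to compound; grow alongside vehicle-treated cultures; measure growth; express inhibition against the vehicle cultures.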

[6] = NCI Yeast Anticancer Drug Screen. Data for the mlh1 rad18 strain (AID 175); details: S. cerevisiae mlh1 rad18 strain growth inhibition, hits give high values
In short: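 Compound-treated yeast growth, normalised to vehicle controls. Strain bears defined DNA repair mutations.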

[7] = at 5.0 µM (retest, dose inferred, filed as 0.5)
[8] = at 50.0 µM (retest, dose inferred, filed as 5.0)

Measured: growth inhibition

NC(=O)N/N=C/C(O)C(O)C(O)C(O)CO (configuration not stated)
inactive: [1]; [7] 0% | [1]; [8] 44% | [2]; [7] -4% | [2]; [8] 1% | [2]; at 50.0 µM 59.9% | [3]; [7] -1% | [3]; [8] 16% | [3]; at 50.0 µM 35.5% | [4]; [7] 0% | [4]; [8] 26% | [4]; at 50.0 µM 6.55% | [5]; [7] -5% | [5]; [8] 7% | [5]; at 50.0 µM 36.1% | [6]; [7] -4% | [6]; [8] 20% | [6]; at 50.0 µM 19.7%
active: [1]; at 50.0 µM 77.1%

CN(C)C1C=CCC(c2ccccc2)C1[N+](=O)[O-] (configuration not stated)
active: [1]; [8] 83% | [1]; at 50.0 µM 93.2% | [2]; at 50.0 µM 96.9% | [3]; [8] 81% | [3]; at 50.0 µM 98.5% | [4]; [8] 70% | [4]; at 50.0 µM 92.3% | [5]; [8] 79% | [5]; at 50.0 µM 92.5% | [6]; [8] 94% | [6]; at 50.0 µM 98.8%
inactive: [1]; [7] 1% | [2]; [7] 10% | [2]; [8] 68% | [3]; [7] 7% | [4]; [7] 5% | [5]; [7] 1% | [6]; [7] 5%

O=C1c2ccccc2-c2cc(S)c([N+](=O)[O-])cc21
inactive: [1]; [7] -10% | [1]; [8] 12% | [1]; at 50.0 µM 9.15% | [2]; [7] -9% | [2]; [8] 10% | [2]; at 50.0 µM 18.5% | [3]; [7] -1% | [3]; [8] 12% | [3]; at 50.0 µM 36.8% | [4]; [7] 1% | [4]; [8] 2% | [4]; at 50.0 µM 21% | [5]; [7] 4% | [5]; [8] 14% | [5]; at 50.0 µM 9.45% | [6]; [7] -6% | [6]; [8] 4% | [6]; at 50.0 µM 18.5%

CCC(CC)C(c1ccc(O)cc1)c1ccc(O)cc1
active: [1]; [7] 92% | [1]; [8] 99% | [1]; at 50.0 µM 99.5% | [2]; [7] 83% | [2]; [8] 100% | [2]; at 50.0 µM 99.5% | [3]; [7] 88% | [3]; [8] 77% | [3]; at 50.0 µM 99.6% | [4]; [7] 97% | [4]; [8] 100% | [4]; at 50.0 µM 99.2% | [5]; [7] 75% | [5]; [8] 98% | [5]; at 50.0 µM 99.7% | [6]; [7] 95% | [6]; [8] 100% | [6]; at 50.0 µM 99.5%

Cc1ccc2c(c1C)-c1c(ccc(C)c1C)C(=O)C2=O
active: [1]; [8] 98% | [1]; at 50.0 µM 99.3% | [2]; [8] 99% | [2]; at 50.0 µM 99.4% | [3]; [8] 99% | [3]; at 50.0 µM 99.7% | [4]; [8] 98% | [4]; at 50.0 µM 99.6% | [5]; [8] 98% | [5]; at 50.0 µM 99.5% | [6]; [7] 75% | [6]; [8] 99% | [6]; at 50.0 µM 99.5%
inactive: [1]; [7] 13% | [2]; [7] 35% | [3]; [7] 5% | [4]; [7] -14% | [5]; [7] 46%

CCC(CC)(c1ccc(C)cc1)c1ccc(C)cc1
inactive: [1]; [7] -12% | [2]; [7] -10% | [3]; [7] -6% | [4]; [7] -80% | [5]; [7] 22% | [5]; [8] -55% | [6]; [7] 7%
active: [1]; [8] 99% | [1]; at 50.0 µM 99.5% | [2]; [8] 99% | [2]; at 50.0 µM 99.2% | [3]; [8] 99% | [3]; at 50.0 µM 98.8% | [4]; [8] 99% | [4]; at 50.0 µM 77.2% | [5]; at 50.0 µM 92.3% | [6]; [8] 99% | [6]; at 50.0 µM 99.6%

C(=P(c1ccccc1)(c1ccccc1)c1ccccc1)[P+](c1ccccc1)(c1ccccc1)c1ccccc1
active: [1]; [7] 98% | [1]; [8] 99% | [1]; at 50.0 µM 99.3% | [2]; [7] 99% | [2]; [8] 100% | [2]; at 50.0 µM 99.3% | [3]; [7] 99% | [3]; [8] 99% | [3]; at 50.0 µM 99.3% | [4]; [7] 98% | [4]; [8] 99% | [4]; at 50.0 µM 98.7% | [5]; [7] 98% | [5]; [8] 99% | [5]; at 50.0 µM 99% | [6]; [7] 99% | [6]; [8] 99% | [6]; at 50.0 µM 99.2%

CCCCCCOC(=O)COc1ccccc1
inactive: [1]; [7] 4% | [1]; [8] 2% | [1]; at 50.0 µM 23.6% | [2]; [7] 0% | [2]; [8] -1% | [2]; at 50.0 µM -0.8% | [3]; [7] -1% | [3]; [8] 3% | [3]; at 50.0 µM 20.6% | [4]; [7] 5% | [4]; [8] 1% | [4]; at 50.0 µM 40.8% | [5]; [7] 24% | [5]; [8] 45% | [5]; at 50.0 µM 15.8% | [6]; [7] -1% | [6]; [8] 0% | [6]; at 50.0 µM 33.7%

c1ccc(C2=NOC3(c4ccccc4)SC4CCCCC4CN23)cc1 (configuration not stated)
active: [1]; [8] 97% | [1]; at 50.0 µM 90.3% | [2]; [8] 98% | [2]; at 50.0 µM 93.7% | [3]; [8] 97% | [3]; at 50.0 µM 92.4% | [4]; [8] 98% | [4]; at 50.0 µM 90.4% | [5]; [8] 97% | [5]; at 50.0 µM 90.2% | [6]; [8] 98% | [6]; at 50.0 µM 90.1%
inactive: [1]; [7] 6% | [2]; [7] -22% | [3]; [7] 10% | [4]; [7] 15% | [5]; [7] 25% | [6]; [7] 8%
